According to the supplement of paper PMC12669032:
Unmarked numbers belong to inactive results.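 The calls were made as follows: active = AUC reduced over 20% with Padj below 0.05 in at least 2 of 3 replicates; inactive = otherwise.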

What follows are compounds tested on Roseburia intestinalis (assay: growth AUC relative to DMSO control (median of replicates) (fraction); higher = more growth (less inhibition), active = hit call of the paper). Conditions: 20 µM; 24 h.
Summary of the method: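 Gut bacterial monocultures were grown anaerobically at 37 °C in mGAM from a starting OD600 of 0.05 with 20 µM compound (1% DMSO), in round-bottom 96-well plates under pierced gas-permeable seals, and OD600 was read hourly for 24 h. With the minimum OD set to 0, area under the growth curve was normalised to the plate median of solvent-only wells, or to row and column medians on the industrial chemical plate. Each value is the median of three biological replicates grown on separate days.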

Row | SMILES | growth AUC
1 | CC(=O)CC(c1ccco1)c1c(O)c2ccccc2oc1=O (stereo unspecified) | 0.975
2 | C[N+](C)(C)CCCl.[Cl-] | 0.994
3 | CCOP(=O)(OCC)Oc1ccc([N+](=O)[O-])cc1 | 1.03
4 | c1nc[n]([Sn]([CH]2CCCCC2)([CH]2CCCCC2)[CH]2CCCCC2)n1 | 0.654 (active)
5 | O=C(NCCc1ncc(C(F)(F)F)cc1Cl)c1ccccc1C(F)(F)F | 0.987
6 | CC(C)C1(C)N=C(c2nc3ccccc3cc2C(=O)O)NC1=O (stereo unspecified) | 1.03
7 | O=[N+]([O-])c1c(Cl)c(Cl)cc(Cl)c1Cl | 1.06
8 | Cc1ccn2nc(S(=O)(=O)Nc3c(F)cccc3F)nc2n1 | 0.997
9 | COC(=O)Nc1cccc(OC(=O)Nc2cccc(C)c2)c1 | 0.936
10 | N#CC(CCc1ccc(Cl)cc1)(Cn1cncn1)c1ccccc1 (stereo unspecified) | 0.911
11 | CN(C)C(=S)SSC(=S)N(C)C | 0.822
12 | CC1(C)[C@H](C=C(Cl)Cl)[C@H]1C(=O)OCc1c(F)c(F)cc(F)c1F | 0.946
13 | COC[C@H](C)N(C(=O)CCl)c1c(C)csc1C | 0.966
14 | CCCN(CCC)c1c([N+](=O)[O-])cc(S(N)(=O)=O)cc1[N+](=O)[O-] | 0.961
15 | COP(=S)(NC(C)C)Oc1ccccc1C(=O)OC(C)C (stereo unspecified) | 0.938
16 | ClC1=C(Cl)C(Cl)(C2(Cl)C(Cl)=C(Cl)C(Cl)=C2Cl)C(Cl)=C1Cl | 0.91
